For 55 compounds, inhibition results are on record in PubChem BioAssay AID440 (NMMLSC, 2006).

The structures appear in SMILES notation. The whole screen tested about 24,000 compounds, of which about 180 (0.75%) were called active. Rule as the data show it: active = inhibition above about 30%; inconclusive = no clear call, values can overlap the other calls; inactive = below that. The entries come from a sample that favours actives as a whole.

Sequence of fMet-Leu-Phe receptor (Homo sapiens) (P21462 whole entry, looked up): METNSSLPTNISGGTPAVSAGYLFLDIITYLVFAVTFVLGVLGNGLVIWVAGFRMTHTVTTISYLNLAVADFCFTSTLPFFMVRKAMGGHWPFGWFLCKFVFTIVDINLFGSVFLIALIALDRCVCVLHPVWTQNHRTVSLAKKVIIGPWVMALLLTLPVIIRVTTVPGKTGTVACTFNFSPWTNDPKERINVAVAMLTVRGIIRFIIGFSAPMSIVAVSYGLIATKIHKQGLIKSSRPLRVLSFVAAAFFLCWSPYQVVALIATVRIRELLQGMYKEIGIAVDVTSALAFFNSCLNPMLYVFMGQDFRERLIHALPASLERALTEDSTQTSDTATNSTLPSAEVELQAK

The assay has as its target fMet-Leu-Phe receptor (Homo sapiens) (UniProt P21462). As to the kind of experiment: human FPR ligands by binding competition, primary screen, cell-based, FPRL1 counter-screen, flow cytometry (AID 440).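 Also: 0% = buffer wells and 100% = receptor blocker peptide wells.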 The conditions noted are these: FPR-expressing cells, fluorescent ligand binding, hits give high values, concentration not given here.
Regarding `COc1ccc(CN2C(=O)CN=C2Nc2ccc(C)cc2C)cc1`, the inhibition is 6.5% (inactive). For `COc1ccc(CC(NC(C)=O)C(=O)NC2CCN(C(=O)Nc3ccc(C#N)cc3)CC2)cc1OC` (stereo not given) the value was 13.5% (inactive); for `O=C(Cn1nc(Cc2cccnc2)c2ccccc2c1=O)NCC1CCCO1` (stereo not given), 0.4% (inactive). For `COC(=O)c1cc(S(=O)(=O)NC2CCN(Cc3ccccc3)CC2)cn1C` the value was -4.4% (inactive); for `Cc1cccn2c(=O)c3cc(C(=O)NCc4ccccn4)n(C)c3nc12`, -5.1% (inactive).

Consider `CCOC(=O)c1cc(NC(=O)SCC(=O)O)c(C)nc1C`, for which the inhibition was 3.8% (inactive). For `Cc1cc(C(=O)O)c(S(C)(=O)=O)s1` the value was -3.8% (inactive).

`COc1ccc(CCNC(=O)C2CCN(c3nn4c(=O)cc(C)nc4s3)CC2)cc1OC`: the inhibition is -2.7% (inactive). For `CCCOC(=O)Nc1sc2c(c1C(=O)OCC)CCC2`, the inhibition is -12.7% (inactive). For `COc1ccccc1Cn1c(=S)[nH]c2cc(C(=O)N3CCN(C)CC3)ccc2c1=O` the value was -4% (inactive); for `CCCOc1ccc(/C(O)=C2/C(=O)C(=O)N(CCN(C)C)C2c2ccc(OC)c(OC)c2)cc1` (stereo not given), -5% (inactive). For `Cc1cccc(-n2nc3c(c2NC(=O)c2ccc(Br)o2)CSC3)c1C` the value was 6.4% (inactive).

Consider `CC(=O)Nc1cc(C(=O)O)ccc1S(=O)(=O)c1ccc(Cl)cc1`, for which the inhibition was -2.3% (inactive). For `CCCS(=O)(=O)N1CCC(C(=O)NCCCN(C)Cc2ccccc2)CC1` the value was -2.3% (inactive). For `COc1cccc(Oc2ccc(N)cc2)c1` the value was -7.2% (inactive); for `O=C1CCC(Cc2ccccc2)N1` (stereo not given), 1.5% (inactive); for `O=C1CC(c2ccccc2)CC(O)=C1C=NCCN1CCOCC1` (stereo not given), 9.7% (inactive). For `Cc1sc(NC(=O)C2C3CCC(O3)C2C(=O)O)c(C(=O)OC(C)C)c1-c1ccc(Cl)cc1` (stereo not given) the value was 6.3% (inactive); for `Fc1ccc2nc(Nc3nc4c(s3)CCCC4)sc2c1`, -14.3% (inactive); for `CN1CCN(CCCNC(=O)c2cc3c(=O)oc4ccccc4c3s2)CC1`, -0.9% (inactive).

Consider `Cc1nc(CNS(=O)(=O)c2cccnc2)cs1`, for which the inhibition is 1.9% (inactive).

Regarding `CCOC(=O)C1CCN(C(=O)CSc2cc(=O)n(C)c3ccccc23)CC1`, the inhibition was -1.5% (inactive). For `c1ccc(Cc2nn3c(Cn4cnc5ccccc54)nnc3s2)cc1` the value was 4.2% (inactive). As for `O=C(O)CC(c1ccccc1)n1cnnn1` (stereo not given), the inhibition is -4.6% (inactive).

For the compound `COc1ccc(-c2ccc(Nc3ccc(S(=O)(=O)N4CCCC4)cc3)nn2)cc1OC`, the inhibition is -6.4% (inactive). For `COc1ccc(OC)c(NC(=O)CCN2CCC(C)CC2)c1` the value was -5.8% (inactive). Take `O=C(CS(=O)(=O)c1cn(Cc2ccc(Cl)cc2)c2ccccc12)N1CCOCC1`: the inhibition was 15% (inactive).

Take `COc1cc(C2C(C(=O)c3ccc(C)o3)=C(O)C(=O)N2CCc2ccccc2)ccc1O` (stereo not given): the inhibition was 69.9% (active). For `O=C(O)Cc1ccc(NC(=O)C2CCCCC2C(=O)O)cc1` (stereo not given) the value was -9.4% (inactive).

For `CCOC(=O)Cn1c(CN(Cc2ccccc2)Cc2ccccc2)nc2c1c(=O)[nH]c(=O)n2C`, the inhibition is -0.1% (inactive). For `Cc1nc(C)c(C(=O)Nc2ccc(C)c(F)c2)o1` the value was -4.6% (inactive); for `COc1ccc(/C(O)=C2/C(=O)C(=O)N(CCCN(C)C)C2c2ccccc2)cc1OC` (stereo not given), -8.5% (inactive). For `COc1ccc(NC(=O)c2c(SC)nsc2SC)cc1` the value was 2.1% (inactive); for `CCOc1ccc(CC(=O)Nc2ccc(S(=O)(=O)Nc3cc(C)on3)cc2)cc1OCC`, -0.6% (inactive). For `COCCNC(=O)Cn1cc2c(n1)CCCCC2` the value was -5.5% (inactive); for `Cc1nc2ccc(S(=O)(=O)NCC(=O)NCCN3CCCCC3C)cc2s1` (stereo not given), -4.2% (inactive); for `COc1cc2c(cc1NC(=O)CN1CCN(S(=O)(=O)c3ccc(F)cc3)CC1)oc1ccccc12`, 2.8% (inactive).

Turning to `O=C(NCc1ccco1)C1CCCN(S(=O)(=O)c2cccc3nonc23)C1` (stereo not given), the inhibition is -5.3% (inactive).

In the case of `CC(=O)c1cccc(S(=O)(=O)N2CCC(n3nnc4cc(F)ccc43)CC2)c1`, the inhibition is 9.5% (inactive). As to `Cc1ccc(NC(=O)c2nc[nH]c2C(=O)N2CCCCC2)c(C(=O)c2ccccc2)c1`, the inhibition was -3.6% (inactive).

On to `CCOc1cccc(/C(O)=C2/C(=O)C(=O)N(CCOC)C2c2ccncc2)c1` (stereo not given), for which the inhibition is 4.6% (inactive). For `CCOC(=O)c1sc(=S)n(-c2cccc(OC)c2)c1N` the value was 11% (inactive); for `Cc1cccc(N2C(=O)SC(N(CC(=O)O)c3cccc(C)c3)C2=O)c1` (stereo not given), 76.8% (active); for `O=C(C1=C(O)C(=O)N(Cc2ccccc2)C1c1ccco1)c1ccco1` (stereo not given), 43.1% (active). For `COc1cc(C2C(C#N)=C(C)NC3=C2C(=O)CC(C)(C)C3)ccc1O` (stereo not given) the value was 4.9% (inactive); for `Clc1ccc(Cc2nn3c(-c4ccncc4)nnc3s2)cc1`, 46.7% (active). For `COc1ccccc1C(=O)N1CCN=C1SCc1cccnc1` the value was 0.1% (inactive). For the compound `CCCCOCCCNC(=O)c1ccccc1OCC`, the inhibition is 1.4% (inactive). In the case of `CC1=C(C(=O)OCc2ccccc2)C(c2ccco2)n2ncnc2N1` (stereo not given), the inhibition was -4.9% (inactive). As for `CCC(C)(NC(=O)c1ccccn1)C(=O)NC1CCCCC1` (stereo not given), the inhibition was 6.6% (inactive).

In the case of `CCOC(=O)c1ccc(CS(=O)c2ccc(Cl)cc2)o1` (stereo not given), the inhibition was -1.1% (inactive).

For `CCCCc1nc2c(=O)[nH]c3ccccc3c2o1`, the inhibition is -2.1% (inactive). For `CCn1ncc(C2=NOC(C(=O)N3CCN(c4ccccc4)CC3)C2)c1C` (stereo not given) the value was -5.6% (inactive); for `O=C(CN1CCN(c2ncc(C(F)(F)F)cc2Cl)CC1)Nc1ccc2c(c1)OCO2`, -4.3% (inactive); for `O=C(C1=C(O)C(=O)N(c2ncccn2)C1c1cccs1)c1ccco1` (stereo not given), -4.1% (inactive).
